Measurements from PubChem BioAssay AID449762 (Southern Research Specialized Biocontainment Screening …, 2010).
The campaign covered roughly 330,000 compounds. About 1,900 (0.58%) were called active. Another 4% or so got no clear call; they are omitted. A selection follows. Entries with a potency or affinity are not part of this list. Unmarked numbers belong to inactive results. Rule as the data show it: inconclusive = inhibition above about 70% without an active follow-up result; inactive = below that.

Assay: M. tuberculosis growth inhibition, HTS (AID 449762);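 also: bacterial growth assessed after seven days of incubation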
Conditions: M. tuberculosis H37Rv growth inhibition, 7H9 media; at 25 µM; stronger effect = higher value

Row | SMILES | inhibition [%]
1 | COc1ccc(Nc2nc(N3CCN(S(C)(=O)=O)CC3)nc3ccccc23)c(OC)c1 | 2.78
2 | COc1ccc(Nc2nc(N3CCN(C)CC3)nc3ccccc23)c(OC)c1 | -4.21
3 | C=CCNC(=O)CN1C2CCCC1CC(NC(=O)c1ccccc1C)C2 (stereo not given) | -6.37
4 | O=C(COC(=O)c1ccccc1N1C(=O)C2C3CCC(C3)C2C1=O)c1ccccc1 (stereo not given) | -3.76
5 | COc1cc([N+](=O)[O-])ccc1NC(=O)CN1CCc2cc(OC)c(OC)cc2C1 | 6.98
6 | CCOC(=O)C(NCCCCl)c1ccccc1 (stereo not given) | 0.32
7 | COc1ccccc1OCCCCN1CCCCC1 | 2.93
8 | COc1ccccc1OCCOCCN1CCCC1 | -4.15
9 | CCCc1cc(NC(=O)COC(=O)c2nccnc2N)n(-c2ccccc2)n1 | 50.9
10 | CCCc1cc(NC(=O)COC(=O)c2ccc(O)cc2O)n(-c2ccccc2)n1 | -2.82
11 | C=CCNC(=S)NNC(=O)CCC(O)COCCC(C)C (stereo not given) | 1.2
12 | CCOC(=O)N1CCC(NC(=O)c2cc(COc3ccccc3SC)on2)CC1 | 1.54
13 | CC1=NN(c2cccc(C(=O)O)c2)C(=O)/C1=C\C=C\c1ccco1 | -4.32
14 | COc1cc(/C=C2/C(=O)N(c3ccc(C)c(C)c3)N=C2C)cc([N+](=O)[O-])c1O | -4.94
15 | Cc1nn(C)c(C)c1CNC(=O)Nc1cccc(Cl)c1C | -2.03
16 | Cc1ccc([N+](=O)[O-])c(NC2OC(CO)C(O)C2O)c1 (stereo not given) | -2.66
17 | COc1ccc(C2CC(c3ccc(Br)cc3)=NN2C(=O)c2cccnc2)cc1 (stereo not given) | 47.5
18 | N#CCc1nc2ccc(S(=O)(=O)N3CCOCC3)cc2s1 | -0.38
19 | Cc1ccccc1CN1CCCN(Cc2ccc(Cl)cc2)S1(=O)=O | 2.25
20 | CCOC(=O)c1c(NC(=O)CCCC(=O)O)sc2c1CCC2 | 1.76
21 | CCOC(=O)c1c(NC(C)=O)sc2c1CCC(C=O)=C2Sc1ccccc1 | 6.72
22 | COc1cccc(Cn2c(=O)ccc3ccccc32)c1 | 7.74
23 | O=C(Nc1ccc(Oc2cccc(C(F)(F)F)c2)nc1)c1ccccc1 | 14
24 | Cc1ccc(C(=O)Nc2ccc(Oc3cccc(C(F)(F)F)c3)nc2)cc1 | 3.4

Row | SMILES | inhibition [%]
25 | O=C1CN=CN=CN1c1ccc(Cl)cc1Cl | 10.8
26 | CCOC(=O)N1CCN(C(=O)C2CCC(=O)N(CCCc3ccccc3)C2)CC1 (stereo not given) | -4.71
27 | Cc1cc(C)n(-c2nc3ccccc3c(=O)n2OCC(N)=O)n1 | 13.1
28 | Cc1cc(CC(C)C)n(-c2nc3ccccc3c(=O)n2OCc2ccccc2)n1 | 58.9
29 | Cc1ccc(S(=O)(=O)NCC(=O)N(CC(=O)NCC2CCCO2)c2ccc(Cl)cc2)cc1 (stereo not given) | -3.29
30 | COc1ccc(C(=O)NNC(=O)CSc2nc3c(c(=O)n(C)c(=O)n3C)n2C)cc1 | 1.02
31 | COc1cc(NC(=O)C[n+]2ccc(C(=O)c3ccccc3)cc2)cc(OC)c1 | -7.81
32 | O=C(Nc1ccc(C(F)(F)F)cc1)c1ccccc1 | 0.07
33 | C[C@@H](CN1C(=O)C(=O)NC[C@@H]1Cc1ccc(O)cc1)NC(=O)Cc1ccccc1 | -2.19
34 | Cn1cccc1-c1cc(C(=O)N/N=C/c2ccc(F)cc2)[nH]n1 | -3.95
35 | CN(Cc1ccco1)c1ncnc2ccc(-c3ccoc3)cc12 | 17.5
36 | Cc1sc2ncnc(N(C)Cc3ccco3)c2c1C | -1.32
37 | CCOC(=O)C1=NN(c2ccccc2)C(c2ccccc2)CC1=O (stereo not given) | 12.7
38 | C=CCOc1ccc(C2CC(C)=NN2c2ccccc2)cc1 (stereo not given) | 3.55
39 | O=C1c2ccccc2C(=O)N1c1ccc(Cl)cc1 | -5.93
40 | Cc1ccc(N2C(=O)C3C(c4ccccc4)(C2=O)C3(c2ccccc2)c2ccccc2)cc1 (stereo not given) | 20.2
41 | O=c1c(Br)c(NCc2ccccc2)cnn1-c1ccc(F)cc1 | -5.73
42 | Cn1nnnc1Sc1ccc(C(=O)O)cc1[N+](=O)[O-] | 2.4
43 | O=C(O)c1ccc(Sc2nnnn2-c2ccccc2)c([N+](=O)[O-])c1 | 3.58
44 | COc1ccc(C(=O)c2ccc(N3CCN(C4CC(=O)NC4=O)CC3)cc2)cc1F (stereo not given) | 0.26
45 | Nc1ncnc(Sc2ccccc2)c1[N+](=O)[O-] | -0.35
46 | Cc1nc(Sc2ccccc2)c(C#N)c(C)c1[N+](=O)[O-] | 3.11
47 | C=CCNC(=O)COc1cc(C)cc(C)c1C | -2.5
48 | CCOc1ccc(CCNC(=O)Cn2c(=O)c3cccn3c3cccnc32)cc1 | -8.95

Row | SMILES | inhibition [%]
49 | Cc1ccc(Sc2c([N+](=O)[O-])ncn2C)cc1 | -9.59
50 | Cn1cnc([N+](=O)[O-])c1Sc1ccccc1 | -3.64
51 | Cc1cc(OC(=O)C(c2ccccc2)c2ccccc2)c([N+](=O)[O-])c(=O)[nH]1 | 1.27
52 | CC1=NN2C(=N)/C(=C\c3cc(C)n(-c4ccccc4)c3C)C(=O)N=C2S1 | -0.68
53 | NC(=O)CSc1n[nH]c(=O)n1CCc1ccccc1 | -5.89
54 | CCCCCCN1Cc2ccccc2C1 | 3.68
55 | O=c1ccsn1Cc1ccccc1 | 2.59
56 | Cc1ccc(OCCCCNC(C)c2ccccc2)c(C)c1 (stereo not given) | 7.81
57 | c1ccc(CCNCCCOc2cccc3ccccc23)cc1 | 40.1
58 | C#CCNC(=O)C1=C[C@H](c2ccc3c(c2)OCO3)C[C@H](OCc2ccc(CO)cc2)O1 | 6.55
59 | COc1ccccc1N1CCN(CC(=O)Nc2nc(C)c(C(=O)N(C)C)s2)CC1 | 0.78
60 | Nc1nc(-c2cc3ccccc3o2)cs1 | 27.5
61 | CN1CCN(c2nc(-c3cc4ccccc4o3)cs2)CC1 | 1.67
62 | COc1ccc2[nH]c(C)c(CCN(Cc3cccs3)C(=S)Nc3ccccc3)c2c1 | -7.77
63 | CCCCn1cnc2c1c(=O)n(CC(=O)c1cc(C)n(C)c1C)c(=O)n2CC(C)C | 5.57
64 | Cc1ccc(CN2CCN(Cc3ccc4c(c3)OCCO4)CC2CCO)cc1 (stereo not given) | -5.47
65 | O=C(c1nc2ccccc2[nH]1)c1ccccc1[N+](=O)[O-] | 13
66 | c1ccc(N(c2ccccc2)c2nc(-n3ccnc3)nc(-n3ccnc3)n2)cc1 | -9.38
67 | CN(c1ccccc1)c1nc(-n2ccnc2)nc(-n2ccnc2)n1 | 5.05
68 | CCCCNc1nc(-c2ccccc2)nc(-n2ccnc2)n1 | 10
69 | COc1nc(N(c2ccccc2)c2ccccc2)nc(-n2ccnc2)n1 | 34.2
70 | COC(=O)c1ccc(C2c3c(oc4ccc(F)cc4c3=O)C(=O)N2CCO)cc1 (stereo not given) | -6.43
71 | COc1ccccc1NC(=O)c1ccc2nsnc2c1 | 5.74
72 | CCN1C(=O)C(CC(=O)NCCc2ccccc2)N(NC(=O)c2cccnc2)C1=S (stereo not given) | 12

Row | SMILES | inhibition [%]
73 | Clc1ccccc1N=C1SCCS1 | -6.64
74 | CSc1ncccc1C(=O)N(C)CC(=O)Nc1ccc(Cl)c(C(F)(F)F)c1 | -3
75 | COc1ccccc1N1CCN(C(=O)C2CCN(S(=O)(=O)c3ccc(F)cc3)CC2)CC1 | -1.53
76 | CC(=O)Nc1cc(C(=O)N2CCc3ccccc3C2)ccc1Sc1ccc(Cl)cc1 | 2.06
77 | Cc1nc2c(C)cccn2c(=O)c1NC(=O)c1cccs1 | -5.13
78 | C=CCNc1oc(-c2ccc(Cl)cc2)nc1C#N | 47.3
79 | C=CCNc1oc(-c2ccc(OC)cc2)nc1C#N | 4.44
80 | NS(=O)(=O)c1ccc(NC(=O)CSc2nnc(Cc3cccs3)n2-c2ccccc2)cc1 | 10.1
81 | O=C(/C=C/c1ccccc1)N1CCN(c2ccccn2)CC1 | -12.8
82 | O=C1/C(=N\S(=O)(=O)c2cccs2)C([n+]2ccccc2)=C([O-])c2ccccc21 | -2.62
83 | CCc1cc[n+](C2=C([O-])c3ccccc3C(=O)/C2=N\S(=O)(=O)c2cccs2)cc1 | 2.09
84 | CCCCC1(C(=O)OCC)CC(CN2CCOCC2)OC1=O (stereo not given) | -5.65
85 | CN1CCN(c2ccc(NC(=O)c3cccs3)cc2)CC1 | 0.58
86 | COC(=O)C1=C(C)Nc2[nH]c(=S)[nH]c(=O)c2C1c1ccc(OC)cc1 (stereo not given) | -7.09
87 | COc1cc(/C=N/Nc2nc(Nc3ccccc3)nc(N3CCCCC3)n2)ccc1OCC(=O)O | 58.2
88 | O=C(O)COc1ccc(/C=N/Nc2nc(Nc3ccccc3)nc(N3CCCCC3)n2)cc1 | 23.6
89 | N/C(=N\OC(=O)CC1CCCCC1)c1ccc([N+](=O)[O-])cc1 | -1.51
90 | CCCn1c(=N)c(C(=O)NCC2CCCO2)cc2c(=O)n3cccc(C)c3nc21 (stereo not given) | -2.2
91 | CCOCCCn1c(=N)c(C(=O)NCc2ccc3c(c2)OCO3)cc2c(=O)n3cccc(C)c3nc21 | 68.2
92 | Brc1ccc(-c2csc(Nc3nc(-c4ccc(Br)cc4)cs3)n2)cc1 | 8.54
93 | Brc1ccc(-c2csc(-c3ccncc3)n2)cc1 | 36.4
94 | Cc1ccc(NC(=S)N2CCN(c3ccccn3)CC2)c(C)c1 | 5.35
95 | Cc1c(N=NC2=C(O)CC(C)(C)CC2=O)cc2c(c1[N+](=O)[O-])C(C)(C)CC2(C)C | 6
